# Source: paper PMC7862700, “An all-to-all approach to the identification of sequence-specific readers for epigenetic DNA modifications on cytosine”
# Molecular target: T1, SPIC (Homo sapiens, UniProt Q8N5J4 1-248)
# T1 sequence: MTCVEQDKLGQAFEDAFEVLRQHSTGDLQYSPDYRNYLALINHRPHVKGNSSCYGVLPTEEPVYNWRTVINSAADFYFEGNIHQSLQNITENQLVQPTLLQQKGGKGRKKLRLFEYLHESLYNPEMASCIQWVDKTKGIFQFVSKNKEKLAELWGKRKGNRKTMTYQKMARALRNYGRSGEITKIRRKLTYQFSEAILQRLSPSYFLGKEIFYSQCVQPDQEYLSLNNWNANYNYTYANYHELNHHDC
# Test: DAPPL (digital affinity profiling via proximity ligation, sequencing); 10 mM Tris-HCl pH 7.5, 50 mM NaCl, 1 mM DTT, 4% glycerol, room temperature, 30 min; GST-TFs on glutathione beads, 16-mer random dsDNA library, 0.1% formaldehyde crosslink after washing; high values mean tight binding
# Conditions: protein: recombinant; tags: N-terminal GST; dsDNA, one strand shown
# Summary of the method: (§1)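 The binding signal reported is, for every hexamer, its read frequency for a factor over its read frequency for the tag-only sample. Reads came from pools of yeast-expressed, GST-fused human transcription factors on glutathione beads, barcoded with DNA and mixed with that sample, which were incubated with 200 nmole of a random double-stranded 16-mer DNA library in Tris/NaCl/DTT/glycerol buffer at room temperature for 30 min. After washing, the pools were crosslinked with 0.1% formaldehyde, proximity-ligated with BsaI/T4 ligase for 1 h at 37 °C, PCR-amplified and sequenced on an Illumina NextSeq500.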
row,Sequence,binding signal
1,TCCATG,"1.05 fold enrichment (6-mer frequency, TF over GST control)"
2,CTTAGT,"1.09 fold enrichment (6-mer frequency, TF over GST control)"
3,TACTTT,"1.26 fold enrichment (6-mer frequency, TF over GST control)"
4,CCCTAC,"1.45 fold enrichment (6-mer frequency, TF over GST control)"
5,TTCTAT,"1.44 fold enrichment (6-mer frequency, TF over GST control)"
6,TCAAAC,"1.19 fold enrichment (6-mer frequency, TF over GST control)"
7,ATATAA,"1.1 fold enrichment (6-mer frequency, TF over GST control)"
8,TCCCGG,"2.35 fold enrichment (6-mer frequency, TF over GST control)"
9,CTTAAC,"1.18 fold enrichment (6-mer frequency, TF over GST control)"
10,TTACAC,"1.17 fold enrichment (6-mer frequency, TF over GST control)"
11,AGTGCT,"1.67 fold enrichment (6-mer frequency, TF over GST control)"
12,TCGACT,"1.41 fold enrichment (6-mer frequency, TF over GST control)"
13,GCTATT,"1.38 fold enrichment (6-mer frequency, TF over GST control)"
14,TGTCTT,"1.39 fold enrichment (6-mer frequency, TF over GST control)"
15,GCCTTA,"1.07 fold enrichment (6-mer frequency, TF over GST control)"
16,GCTCCT,"1.44 fold enrichment (6-mer frequency, TF over GST control)"
17,TCTACT,"1.51 fold enrichment (6-mer frequency, TF over GST control)"
18,ATTTTT,"1.1 fold enrichment (6-mer frequency, TF over GST control)"
19,TCTTAC,"1.29 fold enrichment (6-mer frequency, TF over GST control)"
20,ATTTGA,"1.11 fold enrichment (6-mer frequency, TF over GST control)"

row,Sequence,binding signal
1,TATCCA,"1.4 fold enrichment (6-mer frequency, TF over GST control)"
2,CTGTTA,"1.28 fold enrichment (6-mer frequency, TF over GST control)"
3,AATGCC,"1.07 fold enrichment (6-mer frequency, TF over GST control)"
4,CGAATA,"1.26 fold enrichment (6-mer frequency, TF over GST control)"
5,GATTCC,"1.18 fold enrichment (6-mer frequency, TF over GST control)"
6,GAACTC,"1.32 fold enrichment (6-mer frequency, TF over GST control)"
7,TTCACG,"1.45 fold enrichment (6-mer frequency, TF over GST control)"
8,TTCAAT,"1.43 fold enrichment (6-mer frequency, TF over GST control)"
9,TTCTCT,"1.16 fold enrichment (6-mer frequency, TF over GST control)"
10,TCTCGT,"1.31 fold enrichment (6-mer frequency, TF over GST control)"
11,ACAATT,"1.17 fold enrichment (6-mer frequency, TF over GST control)"
12,AACTGG,"1.38 fold enrichment (6-mer frequency, TF over GST control)"
13,ATCCTT,"1.74 fold enrichment (6-mer frequency, TF over GST control)"
14,GCGCTT,"1.26 fold enrichment (6-mer frequency, TF over GST control)"
15,TATGTT,"1.06 fold enrichment (6-mer frequency, TF over GST control)"
16,GACTCT,"1.55 fold enrichment (6-mer frequency, TF over GST control)"
17,TAATGC,"1.21 fold enrichment (6-mer frequency, TF over GST control)"
18,CCTTAG,"1.36 fold enrichment (6-mer frequency, TF over GST control)"
19,CTGACT,"1.24 fold enrichment (6-mer frequency, TF over GST control)"
20,AACTAC,"1.35 fold enrichment (6-mer frequency, TF over GST control)"

# Molecular target: ELF4 (Homo sapiens, UniProt Q99607 1-663)
# Sequence (Q99607 whole entry): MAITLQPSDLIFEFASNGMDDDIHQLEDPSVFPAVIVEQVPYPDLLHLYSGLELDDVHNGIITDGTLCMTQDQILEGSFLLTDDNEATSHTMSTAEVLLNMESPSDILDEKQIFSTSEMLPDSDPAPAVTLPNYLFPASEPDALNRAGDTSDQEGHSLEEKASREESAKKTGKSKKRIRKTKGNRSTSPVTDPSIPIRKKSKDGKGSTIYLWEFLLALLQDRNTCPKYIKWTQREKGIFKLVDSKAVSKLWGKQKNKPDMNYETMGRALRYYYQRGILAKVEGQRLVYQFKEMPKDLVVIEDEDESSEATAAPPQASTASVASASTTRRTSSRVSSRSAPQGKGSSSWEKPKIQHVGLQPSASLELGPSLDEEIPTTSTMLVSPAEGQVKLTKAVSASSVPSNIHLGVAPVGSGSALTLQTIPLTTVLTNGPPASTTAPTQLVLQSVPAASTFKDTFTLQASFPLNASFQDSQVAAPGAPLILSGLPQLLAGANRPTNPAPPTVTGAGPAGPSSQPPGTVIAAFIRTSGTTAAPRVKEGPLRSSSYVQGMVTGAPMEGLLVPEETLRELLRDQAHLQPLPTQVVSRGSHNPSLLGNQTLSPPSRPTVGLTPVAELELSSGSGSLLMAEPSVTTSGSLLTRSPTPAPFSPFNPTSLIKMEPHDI
# Test: as above
# Conditions: protein: recombinant; tags: N-terminal GST; dsDNA, one strand shown
# Summary of the method: as §1
row,Sequence,binding signal
1,TCCATG,"1.16 fold enrichment (6-mer frequency, TF over GST control)"
2,CTTAGT,"1.26 fold enrichment (6-mer frequency, TF over GST control)"
3,TACTTT,"1.43 fold enrichment (6-mer frequency, TF over GST control)"
4,CCCTAC,"1.47 fold enrichment (6-mer frequency, TF over GST control)"
5,TTCTAT,"1.4 fold enrichment (6-mer frequency, TF over GST control)"
6,TCAAAC,"1.21 fold enrichment (6-mer frequency, TF over GST control)"
7,ATATAA,"1.18 fold enrichment (6-mer frequency, TF over GST control)"
8,TCCCGG,"2 fold enrichment (6-mer frequency, TF over GST control)"
9,CTTAAC,"1.28 fold enrichment (6-mer frequency, TF over GST control)"
10,TTACAC,"1.21 fold enrichment (6-mer frequency, TF over GST control)"
11,AGTGCT,"1.33 fold enrichment (6-mer frequency, TF over GST control)"
12,TCGACT,"1.51 fold enrichment (6-mer frequency, TF over GST control)"
13,GCTATT,"1.38 fold enrichment (6-mer frequency, TF over GST control)"
14,TGTCTT,"1.19 fold enrichment (6-mer frequency, TF over GST control)"
15,GCCTTA,"1.3 fold enrichment (6-mer frequency, TF over GST control)"
16,GCTCCT,"1.51 fold enrichment (6-mer frequency, TF over GST control)"
17,TCTACT,"1.34 fold enrichment (6-mer frequency, TF over GST control)"
18,ATTTTT,"1.19 fold enrichment (6-mer frequency, TF over GST control)"
19,TCTTAC,"1.27 fold enrichment (6-mer frequency, TF over GST control)"
20,ATTTGA,"1.21 fold enrichment (6-mer frequency, TF over GST control)"

row,Sequence,binding signal
1,TATCCA,"1.29 fold enrichment (6-mer frequency, TF over GST control)"
2,CTGTTA,"1.37 fold enrichment (6-mer frequency, TF over GST control)"
3,AATGCC,"1.21 fold enrichment (6-mer frequency, TF over GST control)"
4,CGAATA,"1.11 fold enrichment (6-mer frequency, TF over GST control)"
5,GATTCC,"1.19 fold enrichment (6-mer frequency, TF over GST control)"
6,GAACTC,"1.26 fold enrichment (6-mer frequency, TF over GST control)"
7,TTCACG,"1.46 fold enrichment (6-mer frequency, TF over GST control)"
8,TTCAAT,"1.33 fold enrichment (6-mer frequency, TF over GST control)"
9,TTCTCT,"1.26 fold enrichment (6-mer frequency, TF over GST control)"
10,TCTCGT,"1.24 fold enrichment (6-mer frequency, TF over GST control)"
11,ACAATT,"1.25 fold enrichment (6-mer frequency, TF over GST control)"
12,AACTGG,"1.25 fold enrichment (6-mer frequency, TF over GST control)"
13,ATCCTT,"1.7 fold enrichment (6-mer frequency, TF over GST control)"
14,GCGCTT,"1.24 fold enrichment (6-mer frequency, TF over GST control)"
15,TATGTT,"1.2 fold enrichment (6-mer frequency, TF over GST control)"
16,GACTCT,"1.29 fold enrichment (6-mer frequency, TF over GST control)"
17,TAATGC,"1.28 fold enrichment (6-mer frequency, TF over GST control)"
18,CCTTAG,"1.34 fold enrichment (6-mer frequency, TF over GST control)"
19,CTGACT,"1.37 fold enrichment (6-mer frequency, TF over GST control)"
20,AACTAC,"1.39 fold enrichment (6-mer frequency, TF over GST control)"

# Molecular target: T2, ELK4 (Homo sapiens, UniProt P28324-2 1-405)
# T2 sequence: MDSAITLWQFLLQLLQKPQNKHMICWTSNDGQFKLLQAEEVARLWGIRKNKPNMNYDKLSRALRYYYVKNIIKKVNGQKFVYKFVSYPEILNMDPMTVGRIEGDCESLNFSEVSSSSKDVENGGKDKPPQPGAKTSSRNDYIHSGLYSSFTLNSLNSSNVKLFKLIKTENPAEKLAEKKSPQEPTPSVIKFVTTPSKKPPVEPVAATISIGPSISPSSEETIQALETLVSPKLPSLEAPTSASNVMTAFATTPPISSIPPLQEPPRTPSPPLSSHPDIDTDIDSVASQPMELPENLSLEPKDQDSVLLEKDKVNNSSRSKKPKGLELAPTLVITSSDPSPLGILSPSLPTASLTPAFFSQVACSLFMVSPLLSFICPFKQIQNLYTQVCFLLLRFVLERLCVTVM
# Test: as above
# Conditions: protein: recombinant; tags: N-terminal GST; dsDNA, one strand shown
# Summary of the method: as §1
row,Sequence,binding signal
1,TCCATG,"1.25 fold enrichment (6-mer frequency, TF over GST control)"
2,CTTAGT,"1.12 fold enrichment (6-mer frequency, TF over GST control)"
3,TACTTT,"1.4 fold enrichment (6-mer frequency, TF over GST control)"
4,CCCTAC,"1.53 fold enrichment (6-mer frequency, TF over GST control)"
5,TTCTAT,"1.52 fold enrichment (6-mer frequency, TF over GST control)"
6,TCAAAC,"1.28 fold enrichment (6-mer frequency, TF over GST control)"
7,ATATAA,"1.29 fold enrichment (6-mer frequency, TF over GST control)"
8,TCCCGG,"1.91 fold enrichment (6-mer frequency, TF over GST control)"
9,CTTAAC,"1.34 fold enrichment (6-mer frequency, TF over GST control)"
10,TTACAC,"1.25 fold enrichment (6-mer frequency, TF over GST control)"
11,AGTGCT,"1.37 fold enrichment (6-mer frequency, TF over GST control)"
12,TCGACT,"1.52 fold enrichment (6-mer frequency, TF over GST control)"
13,GCTATT,"1.56 fold enrichment (6-mer frequency, TF over GST control)"
14,TGTCTT,"1.17 fold enrichment (6-mer frequency, TF over GST control)"
15,GCCTTA,"1.1 fold enrichment (6-mer frequency, TF over GST control)"
16,GCTCCT,"1.33 fold enrichment (6-mer frequency, TF over GST control)"
17,TCTACT,"1.27 fold enrichment (6-mer frequency, TF over GST control)"
18,ATTTTT,"1.31 fold enrichment (6-mer frequency, TF over GST control)"
19,TCTTAC,"1.34 fold enrichment (6-mer frequency, TF over GST control)"
20,ATTTGA,"1.07 fold enrichment (6-mer frequency, TF over GST control)"

row,Sequence,binding signal
1,TATCCA,"1.33 fold enrichment (6-mer frequency, TF over GST control)"
2,CTGTTA,"1.4 fold enrichment (6-mer frequency, TF over GST control)"
3,AATGCC,"1.16 fold enrichment (6-mer frequency, TF over GST control)"
4,CGAATA,"1.25 fold enrichment (6-mer frequency, TF over GST control)"
5,GATTCC,"1.13 fold enrichment (6-mer frequency, TF over GST control)"
6,GAACTC,"1.14 fold enrichment (6-mer frequency, TF over GST control)"
7,TTCACG,"1.55 fold enrichment (6-mer frequency, TF over GST control)"
8,TTCAAT,"1.42 fold enrichment (6-mer frequency, TF over GST control)"
9,TTCTCT,"1.33 fold enrichment (6-mer frequency, TF over GST control)"
10,TCTCGT,"1.3 fold enrichment (6-mer frequency, TF over GST control)"
11,ACAATT,"1.26 fold enrichment (6-mer frequency, TF over GST control)"
12,AACTGG,"1.27 fold enrichment (6-mer frequency, TF over GST control)"
13,ATCCTT,"1.77 fold enrichment (6-mer frequency, TF over GST control)"
14,GCGCTT,"1.36 fold enrichment (6-mer frequency, TF over GST control)"
15,TATGTT,"1.29 fold enrichment (6-mer frequency, TF over GST control)"
16,GACTCT,"1.28 fold enrichment (6-mer frequency, TF over GST control)"
17,TAATGC,"1.23 fold enrichment (6-mer frequency, TF over GST control)"
18,CCTTAG,"1.34 fold enrichment (6-mer frequency, TF over GST control)"
19,CTGACT,"1.22 fold enrichment (6-mer frequency, TF over GST control)"
20,AACTAC,"1.32 fold enrichment (6-mer frequency, TF over GST control)"
